The values that follow come from the supplement of paper PMC10338343.

± gives the standard deviation.

Test [1] deals with MILI (PIWIL2) piRISC loaded with L1MC piRNA (26 nt). Put plainly: pre-steady-state target cleavage rate (min^-1); guide: L1MC piRNA 5'p-UAACUAAAUACUAUGCAAGCUGUAGG; higher = faster piRNA-guided slicing of the target. The procedure, abridged: (§1)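 Sequencing of uncleaved targets, normalised to depth and to weakly complementary targets, was the readout of this Cleave-'n-Seq assay. A transcribed, DNA-blocked target RNA library (0.1 nM) was mixed with 1 nM active affinity-purified piRISC carrying one synthetic guide, with or without 500 nM GTSF1 partner protein, in HEPES–potassium acetate buffer at 33 °C for 0–8 or 0–960 min. Three trials were pooled, k3 was capped at 0.0001 min^-1, and a burst-and-steady-state fit gave the pre-steady-state cleavage rate.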

The subject of test [2] is EfPiwi piRISC loaded with L1MC piRNA (26 nt). Nature of the test: pre-steady-state target cleavage rate (min^-1); auxiliary factor: 500 nM Ephydatia muelleri Gtsf1; guide: L1MC piRNA 5'p-UAACUAAAUACUAUGCAAGCUGUAGG; MIWI and MILI are mouse PIWI proteins and EfPiwi is from a freshwater sponge; tags in brackets are library labels; higher = faster piRNA-guided slicing of the target. The gist of the method:
as §1

Where [3] appears, read: auxiliary factor: 500 nM mouse GTSF1.
Where [4] appears, read: auxiliary factor: none (no GTSF1).

For the sequence UCCUGGAUGUCCUUGCAUAGUAUGUUAGUUA, the “pre-steady-state target cleavage rate” value in test [1] (setting [3]) is 0.0434 ± 0.0088; in test [1] (setting [4]), 0.00471 ± 0.0025; in test [2], 0.00355 ± 0.0035.
As to UCCUGGUACAGCUUGCAUAGUAUCUUAGUUA, the figures for the “pre-steady-state target cleavage rate” value in test [1] (setting [3]), in test [1] (setting [4]) and in test [2] were 0.188 ± 0.031, 0.00861 ± 0.0033 and 0.00588 ± 0.0027, respectively.
Consider UCCUCCUACACCUAGCAUAGUAUUUAGUUA, for which the “pre-steady-state target cleavage rate” value in test [1] (setting [3]) was 0.205 ± 0.027; in test [1] (setting [4]), 0.0056 ± 0.0018; in test [2], 0.00718 ± 0.0027.
Regarding UCCUGCUACAGCUUGCAUACUAUUUAGAUA, the “pre-steady-state target cleavage rate” value in test [1] (setting [3]) was determined as 0.0214 ± 0.0094; in test [2], 0.00382 ± 0.002.
As for UCCUCCUACAGCUUGCAUAGUAUUUAUUUA, the entries for the “pre-steady-state target cleavage rate” value in test [1] (setting [3]), in test [1] (setting [4]) and in test [2] were 0.142 ± 0.019, 0.00314 ± 0.0027 and 0.143 ± 0.053, respectively.
Regarding “UCCUCCUACAGCUUGCAUAGUAUUUAGUUG [g2:g26:cont:t1G]”, the “pre-steady-state target cleavage rate” value was found to be 0.158 ± 0.016 in test [1] (setting [3]), 0.0087 ± 0.0025 in test [1] (setting [4]) and 0.00723 ± 0.0029 in test [2].
As to UCCUGGAACAGCUUGCAUGGUAUUUAGUUA, the results for the “pre-steady-state target cleavage rate” value in test [1] (setting [3]), in test [1] (setting [4]) and in test [2] were 0.283 ± 0.022, 0.00826 ± 0.0025 and 0.0141 ± 0.0045, respectively.
For UCCUGCUACAGCUUGCCUAGUAUUUAGUUA, the “pre-steady-state target cleavage rate” value in test [1] (setting [3]) came to 0.222 ± 0.015; in test [1] (setting [4]), 0.0074 ± 0.0022; in test [2], 0.00702 ± 0.0018.
For UCCUCCUACUGCUUGCAUAGUAUAUAGUUA, the “pre-steady-state target cleavage rate” value amounted to 0.179 ± 0.021 in test [1] (setting [3]), 0.00372 ± 0.0022 in test [1] (setting [4]) and 0.0123 ± 0.0054 in test [2].
Consider UCCUGGUACAGCUUAGCAUAGUAUUUAGUUA, for which the “pre-steady-state target cleavage rate” value in test [1] (setting [3]) worked out at 0.296 ± 0.018; in test [1] (setting [4]), 0.0164 ± 0.0045; in test [2] it was 0.0188 ± 0.0058.
For UCCUCCUACUGCUUGCAUAGUAUUUUGUUA, the results for the “pre-steady-state target cleavage rate” value in test [1] (setting [3]), in test [1] (setting [4]) and in test [2] were 0.0977 ± 0.016, 0.00448 ± 0.0018 and 0.0111 ± 0.0044, respectively.
For UCCUCCUAAGCUUGCAUAGUAUUUAGUUA the same measures were 0.23 ± 0.015, 0.00512 ± 0.002 and 0.0155 ± 0.0059.
For the sequence UCCUGGAACAGCUUGCAUACUAUUUAGUAA, the results for the “pre-steady-state target cleavage rate” value in test [1] (setting [3]) and in test [2] were 0.0934 ± 0.025 and 0.00398 ± 0.0022, respectively.
For UCCUCCUACAGCUUGCAAAGUUUUUAGUUA, the “pre-steady-state target cleavage rate” value amounted to 0.0169 ± 0.0064 in test [1] (setting [3]), 0.00334 ± 0.0023 in test [1] (setting [4]) and 0.00281 ± 0.0022 in test [2].
On to UCCUGCUACAGCUAGCAUAGUAUUAAGUUA, for which the “pre-steady-state target cleavage rate” value in test [1] (setting [3]) worked out at 0.3 ± 0.032; in test [2], 0.00662 ± 0.0026.
With UCCUGCUACAGCUUGCAAAGUAUUUUGUUA, the “pre-steady-state target cleavage rate” value in test [1] (setting [3]) came to 0.139 ± 0.026; in test [1] (setting [4]), 0.00325 ± 0.0025; in test [2], 0.00625 ± 0.0028.
For UCCUGCUACAGCUUGCAUAGUAAUUUAGUUA the same measures were 0.233 ± 0.023, 0.00525 ± 0.0024 and 0.00515 ± 0.0024.
For UCCUCCUACAGCAUUGCAUAGUAUUUAGUUA, the “pre-steady-state target cleavage rate” value in test [1] (setting [3]) was 0.228 ± 0.014; in test [1] (setting [4]) it was 0.00746 ± 0.0025; in test [2], 0.0213 ± 0.0068.
Consider UCCUGGAACAGCUUGCAUAGUAUUAUAGUUA, for which the results for the “pre-steady-state target cleavage rate” value in test [1] (setting [3]), in test [1] (setting [4]) and in test [2] were 0.149 ± 0.024, 0.00335 ± 0.0027 and 0.0399 ± 0.015, respectively.
On to UCCUGCUACAGCUUGCAUAGUAAUUUGUUA, for which the figures for the “pre-steady-state target cleavage rate” value in test [1] (setting [3]) and in test [2] were 0.245 ± 0.053 and 0.00579 ± 0.002, respectively.
Regarding UCCUCCUACAGCAUGCAUAGUAUUUAGUUA, the “pre-steady-state target cleavage rate” value is 0.316 ± 0.021 in test [1] (setting [3]), 0.0117 ± 0.0029 in test [1] (setting [4]) and 0.0743 ± 0.019 in test [2].
In the same order, the values of UCCUGGAUGAGCUAGCAUAGUUUUUAGUUA are 0.0185 ± 0.0066, 0.00507 ± 0.0028 and 0.00278 ± 0.0027.
UCCUGGAUGAGCUCGCAUAGUAUUUAGUUA: the “pre-steady-state target cleavage rate” value was 0.241 ± 0.017 in test [1] (setting [3]), 0.0047 ± 0.0035 in test [1] (setting [4]) and 0.0143 ± 0.0042 in test [2].
Take UCCUGGAACAGCUUGCAUAGUAUUUAGUUUA: the “pre-steady-state target cleavage rate” value stood at 0.321 ± 0.018 in test [1] (setting [3]), 0.00981 ± 0.003 in test [1] (setting [4]) and 0.0245 ± 0.0071 in test [2].
In the same order, the values of “UCCUGGAACAGCUUGCAUAGUAUUUAGUUG [g2:g23:cont:t1G]” are 0.252 ± 0.024, 0.00663 ± 0.0021 and 0.0115 ± 0.0034.
UCCUCCUACAGCUUGCAUAGAUUUAGUUA: the “pre-steady-state target cleavage rate” value in test [1] (setting [3]) came out at 0.00908 ± 0.0047; in test [2], 0.00442 ± 0.0029.
For UCCUGGAUGUGCUUGCAUAGUAUUUAGGUUA, the results for the “pre-steady-state target cleavage rate” value in test [1] (setting [3]), in test [1] (setting [4]) and in test [2] were 0.102 ± 0.019, 0.00588 ± 0.0033 and 0.00262 ± 0.0021, respectively.
Take UCCUGCUACAGCUAGCAUAGUAUUUACUUA: the “pre-steady-state target cleavage rate” value in test [1] (setting [3]) is 0.351 ± 0.051; in test [2], 0.00364 ± 0.0025.
As to UCCUGGAUCAGCUUGCAUAGUAUUAAGUAA, the entries for the “pre-steady-state target cleavage rate” value in test [1] (setting [3]) and in test [2] were 0.178 ± 0.03 and 0.00602 ± 0.0026, respectively.
For the sequence UCCUGGAACAGUCUUGCAUAGUAUUUAGUUA, the “pre-steady-state target cleavage rate” value came out at 0.26 ± 0.018 in test [1] (setting [3]), 0.00993 ± 0.0026 in test [1] (setting [4]) and 0.00822 ± 0.0027 in test [2].
Regarding “UCCUGGUACAGCUUGCAUAGUAUUUAGUUG [g2:g24:cont:t1G]”, the “pre-steady-state target cleavage rate” value worked out at 0.218 ± 0.018 in test [1] (setting [3]), 0.00995 ± 0.003 in test [1] (setting [4]) and 0.0182 ± 0.0065 in test [2].
Regarding UCCUGGUACAGCUGCAUAGUAUUUAGUUA, the “pre-steady-state target cleavage rate” value in test [1] (setting [3]) was 0.23 ± 0.016; in test [1] (setting [4]) it was 0.0103 ± 0.0029; in test [2], 0.00843 ± 0.0034.
In the case of UCCUCCUACAGCUUGCAUUGUAUUUAGUUA, the “pre-steady-state target cleavage rate” value in test [1] (setting [3]) amounted to 0.222 ± 0.014; in test [1] (setting [4]), 0.00744 ± 0.0019; in test [2], 0.0211 ± 0.0059.
Consider UCCUGGUACAGCUUGGAUAGUAUUUAGUUA, for which the entries for the “pre-steady-state target cleavage rate” value in test [1] (setting [3]), in test [1] (setting [4]) and in test [2] were 0.206 ± 0.024, 0.0152 ± 0.0038 and 0.0049 ± 0.0027, respectively.
For UCCUGCAACAGCUUGCAUAGUUUUUAGUUA the same measures were 0.0613 ± 0.0099, 0.00354 ± 0.0029 and 0.00727 ± 0.0019.
With UCCUCCUACAGCUUGCAUAGAAUUUAGUUA, the “pre-steady-state target cleavage rate” value in test [1] (setting [3]) was 0.1 ± 0.021; in test [2] it was 0.0078 ± 0.0023.
In the same order, the values of UCCUGCUACAGCUUGCAUAGUAUAAUGAAA are 0.0499 ± 0.018 and 0.00473 ± 0.0032.
UCCUCCAACAGCUUGCAUAGUAUUUACUUA: the entries for the “pre-steady-state target cleavage rate” value in test [1] (setting [3]) and in test [2] were 0.122 ± 0.022 and 0.00475 ± 0.0037, respectively.
In the same order, the values of UCCUCCUACAGCUUGCAUAGUAUUUACUAA are 0.114 ± 0.027 and 0.00569 ± 0.003.
In the same order, the values of UCCUGGUACAGCUUGCAUUGUAUUUAGAAA are 0.0202 ± 0.0075 and 0.00329 ± 0.0019.
For UCCUCGUACAGCUUGCAUAGUAUUUACAAA the same measures were 0.105 ± 0.025 and 0.00271 ± 0.0024.
Consider UCCUGGAUCAGCUUGCAUAGUAUUGAGUUA, for which the “pre-steady-state target cleavage rate” value in test [1] (setting [3]) worked out at 0.227 ± 0.039; in test [2], 0.00662 ± 0.0024.
On to UCCUGGAACAGCUUGCAUAGUAUUGAGUUA, for which the “pre-steady-state target cleavage rate” value in test [1] (setting [3]) was determined as 0.172 ± 0.029; in test [2], 0.00624 ± 0.0022.
Turning to UCCUGGUACAGCUUGCAAAGUAUUUAGUAA, the “pre-steady-state target cleavage rate” value was found to be 0.0794 ± 0.014 in test [1] (setting [3]) and 0.00304 ± 0.0024 in test [2].
Take UCCUGGAACAGCUUGGAUAGUUUUUAGUUA: the “pre-steady-state target cleavage rate” value is 0.0453 ± 0.0097 in test [1] (setting [3]) and 0.00298 ± 0.0022 in test [2].
For UCCUGGAUGUCCUUGCAUAGUAUUUAGCUUA, the figures for the “pre-steady-state target cleavage rate” value in test [1] (setting [3]) and in test [2] were 0.0698 ± 0.014 and 0.0051 ± 0.0028, respectively.
As to UCCUCCUUGAGCUUGCAUAGUAUUUUCAAA, the “pre-steady-state target cleavage rate” value in test [1] (setting [3]) was 0.0637 ± 0.016; in test [2], 0.00265 ± 0.0021.
Take UCCUGGAUGAGCUUGCAUAGUAUUUAGUCUA: the “pre-steady-state target cleavage rate” value in test [1] (setting [3]) amounted to 0.0419 ± 0.013; in test [2], 0.00413 ± 0.0026.
For the sequence UCCUGGAUCAGCUUGCAUACUAUUUACUUA, the “pre-steady-state target cleavage rate” value in test [1] (setting [3]) was found to be 0.0867 ± 0.02; in test [2], 0.00362 ± 0.0032.
For UCCUGCUACAGGUUGCAUAGUAUUUAGAAA, the results for the “pre-steady-state target cleavage rate” value in test [1] (setting [3]) and in test [2] were 0.0337 ± 0.011 and 0.00261 ± 0.0014, respectively.
